Results taken from ChEMBL document CHEMBL4513216, “Probing the Open Global Health Chemical Diversity Library for Multistage-Active Starting Points for Next-Generation Antimalarials” (ACS Infect Dis, 2020).
About 2,700 (4%) of roughly 68,000 compounds showed an effect of 50% or more. What follows is part of a selection rich in strong results, with near analogues and random picks from the rest.

What follows are compounds tested on Plasmodium berghei (assay: Screen against P. berghei liver stage (PbLuc), transformed with Luciferase, at 2uM). Details: tested at 2 uM.
Type: functional, HepG2

**Q.** `CCc1cc(C(F)(F)F)c2c(C)nn(CC(=O)O)c2n1` was tested. Which INHIBITION did it give?
**A.** 57.33%

**Q.** How did the INHIBITION turn out when `Cc1ccc(CN2C[C@@H]3C[C@H](C(=O)NCC4CC4)N(C)[C@@H]3C2)o1` was run?
**A.** 21.06%

**Q.** `CC(C)(C)OCC1CN(Cc2cccs2)S(=O)(=O)c2cnccc2O1` (configuration not stated) was tested. Which INHIBITION did it give?
**A.** 35.6%

**Q.** How did the INHIBITION turn out when `CN1CCN(C=C2N=C(c3cc(-c4ccc(F)cc4)n[nH]3)ON2)CC1` was run?
**A.** 22.39%

**Q.** With `CC1COCCN1Cc1nc(Cc2ccccc2)no1` (configuration not stated) as the compound, how does the INHIBITION read?
**A.** -23.37%

**Q.** `CC1(C)CN(Cc2csc(CS(C)(=O)=O)n2)Cc2ccccc21` was tested. Which INHIBITION did it give?
**A.** 52.98%

**Q.** `COc1cc(C(=O)N2CCCC2CC(=O)c2cnn(C)c2)ccc1F` (configuration not stated) was tested. Which INHIBITION did it give?
**A.** 64.2%

**Q.** `COc1ccc(CNC(=O)c2ccc(Br)cn2)cc1` was tested. Which INHIBITION did it give?
**A.** 21.97%

**Q.** `CCC(CO)(CO)NC(=O)C1CCC(=O)N(CCc2ccccc2)C1` (configuration not stated) was tested. Which INHIBITION did it give?
**A.** -19.02%

**Q.** For `O=C(NCCCn1cccn1)C1CCC(=O)N(Cc2ccccc2F)C1` (configuration not stated), which INHIBITION is on record?
**A.** 12%

**Q.** `CC(C)Cn1cnc2ccc(NC(=O)CCCn3cccn3)cc2c1=O` was tested. Which INHIBITION did it give?
**A.** 16.03%

**Q.** With `CC[C@H]1N(Cc2ccco2)CCC[C@]12CCC(=O)N2C` as the compound, how does the INHIBITION read?
**A.** 23.26%

**Q.** `O=C(NCc1cc[nH]n1)NCC(c1ccco1)N1CCCC1` (configuration not stated) was tested. Which INHIBITION did it give?
**A.** -4.1%

**Q.** `CCn1c(CN(C)C)nnc1C1CCN(Cc2ccc(Cl)cc2F)CC1` was tested. Which INHIBITION did it give?
**A.** -12.75%

**Q.** With `O=C(CC1CCN(c2cccnn2)CC1)NC1CCOCC1` as the compound, how does the INHIBITION read?
**A.** -36.08%

**Q.** Which INHIBITION does the source give for `CC(C)N(CCNC(=O)N1CCCC(N(C)C)C1)C1CC1` (configuration not stated) here?
**A.** 73.01%

**Q.** Which INHIBITION does the source give for `CCc1c(C(=O)O)nnn1-c1ccc(C)cc1C` here?
**A.** -54.75%

**Q.** With `Nc1nnc(SCc2cc(=O)n3c4c(sc3n2)CCCC4)[nH]1` as the compound, how does the INHIBITION read?
**A.** -0.04%

**Q.** Which INHIBITION does the source give for `O=C(c1cccc(S(=O)(=O)NCCc2nccs2)c1)N1CCOCC1` here?
**A.** 3.58%

**Q.** How did the INHIBITION turn out when `Cc1cc(C(=O)NCc2cnn(C)c2C)nc(N2CCCCCC2)n1` was run?
**A.** -5.59%

**Q.** With `Cc1ccc(CNC2CCCN(Cc3noc(C4CC4)n3)C2)s1` (configuration not stated) as the compound, how does the INHIBITION read?
**A.** 54.29%

**Q.** For `Cc1nc(N2CCOc3ccc(CO)cc3C2)c2nc(C)oc2n1`, which INHIBITION is on record?
**A.** 34.52%

**Q.** `CNC(=O)C1CN(C(=O)Cc2ccc(OC)cc2)Cc2cn(C)nc21` (configuration not stated) was tested. Which INHIBITION did it give?
**A.** 1.75%

**Q.** `Cc1cnc2c(c1NCc1ccncc1)c(=O)n(C)c(=O)n2C` was tested. Which INHIBITION did it give?
**A.** 29.42%

**Q.** For `O=C(C1CCOCC1)N1CCc2ncc(CN3CCCC3)n2CC1`, which INHIBITION is on record?
**A.** -9.48%

**Q.** `CC(=O)N1N=C(c2ccco2)OC1C(=O)NCCc1ccc(F)cc1` (configuration not stated) was tested. Which INHIBITION did it give?
**A.** 58.6%

**Q.** With `N#Cc1cccc(CN2CC3(CCCCN3c3cncnc3)CC2=O)c1` (configuration not stated) as the compound, how does the INHIBITION read?
**A.** -29.69%

**Q.** `CCC1CC(=O)NCc2nc3sc(C)cn3c21` (configuration not stated) was tested. Which INHIBITION did it give?
**A.** -18.57%

**Q.** With `CNC(=O)CN1CCN(C(=O)c2ccn(C)c(=O)c2)CC1` as the compound, how does the INHIBITION read?
**A.** -16.28%

**Q.** With `c1cnnc(N2CCCC2CNCc2nc(-c3cccs3)no2)c1` (configuration not stated) as the compound, how does the INHIBITION read?
**A.** -8.75%

**Q.** Which INHIBITION does the source give for `O=C(c1cccnc1)N1CCC2(CC1)CCN(c1ccsc1)C2=O` here?
**A.** -8.05%

**Q.** With `FC(F)(F)c1nc(NC2CCCCC2)c2ccccc2n1` as the compound, how does the INHIBITION read?
**A.** 52.43%
